Test results published in PubChem BioAssay AID1159580 (chemical genetic matrix, 2015).
The campaign covered roughly 5,500 compounds. About 2,000 (36%) were called active. Another 18% or so got no clear call; they are omitted. Cut-off read from the data, not from the text of the source: active = normalized growth mostly below about 0.91 (no sharp cut-off); inconclusive = no clear call, values can overlap the other calls; inactive = mostly above about 0.92. The list shows a part of the results.

Experiment: chemical genetic growth profiling, strain panel (AID 1159580);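 note: tested at 20 µM; growth read once vehicle control cultures reached saturation at 30 °C; 1 = growth at the plate median or of vehicle wells; lower values mean less growth of the strain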
Settings: growth OD

Measured: normalized growth

O=C(O)c1nc2cc(Cl)c(Cl)cc2[nH]c1=O
inactive: S. cerevisiae deletion strains, locus YJR075W, strain HOC1, active compounds read low 1.07 | S. cerevisiae deletion strains, locus YKL009W, strain mrt4, active compounds read low 0.949 | S. cerevisiae deletion strains, locus YKL068W, active compounds read low 0.981 | S. cerevisiae deletion strains, locus YKL085W, strain MDH1 (second series), active compounds read low 1.02 | S. cerevisiae deletion strains, locus YKL085W, strain MDH1, active compounds read low 1.02 | S. cerevisiae deletion strains, locus YKL160W, strain elf1, active compounds read low 0.996 | S. cerevisiae deletion strains, locus YKL190W, strain CNB1, active compounds read low 0.996 | S. cerevisiae deletion strains, locus YKR001C, strain vps1, active compounds read low 0.983 | S. cerevisiae deletion strains, locus YKR026C, strain gcn3, active compounds read low 1.02 | S. cerevisiae deletion strains, locus YKR091W, strain srl3, active compounds read low 1.01 | S. cerevisiae deletion strains, locus YLL001W, strain dnm1, active compounds read low 1.01 | S. cerevisiae deletion strains, locus YLL026W, active compounds read low 1.01 | S. cerevisiae deletion strains, locus YLL041C, strain sdh2, active compounds read low 1.01 | S. cerevisiae deletion strains, locus YLR027C, strain aat2, active compounds read low 1.01 | S. cerevisiae deletion strains, locus YLR039C, strain RIC1, active compounds read low 1.01 | S. cerevisiae deletion strains, locus YLR058C, strain SHM2, active compounds read low 1 | S. cerevisiae deletion strains, locus YLR102C, strain apc9, active compounds read low 0.987 | S. cerevisiae deletion strains, locus YLR113W, strain HOG1, active compounds read low 0.987 | S. cerevisiae deletion strains, locus YLR221C, strain rsa3, active compounds read low 1 | S. cerevisiae deletion strains, locus YLR258W, strain gsy2, active compounds read low 1.02 | S. cerevisiae deletion strains, locus YLR262C, strain YPT6 (second series), active compounds read low 1.02 | S. cerevisiae deletion strains, locus YLR262C, strain YPT6, active compounds read low 0.981 | S. cerevisiae deletion strains, locus YLR268W, strain sec22, active compounds read low 1 | S. cerevisiae deletion strains, locus YLR320W, strain mms22, active compounds read low 1.02 | S. cerevisiae deletion strains, locus YLR330W, strain CHS5, active compounds read low 0.994 | S. cerevisiae deletion strains, locus YLR342W, strain FKS1 (second series), active compounds read low 1.02 | S. cerevisiae deletion strains, locus YLR342W, strain FKS1, active compounds read low 1.03 | S. cerevisiae deletion strains, locus YLR357W, strain rsc2, active compounds read low 1.01 | S. cerevisiae deletion strains, locus YLR370C, strain arc18, active compounds read low 1.03 | S. cerevisiae deletion strains, locus YLR371W, strain rom2, active compounds read low 0.968 | S. cerevisiae deletion strains, locus YLR384C, strain iki3, active compounds read low 1 | S. cerevisiae deletion strains, locus YLR418C, strain cdc73, active compounds read low 1.05 | S. cerevisiae deletion strains, locus YML016C, strain PPZ1, active compounds read low 0.995 | S. cerevisiae deletion strains, locus YML032C, strain rad52, active compounds read low 0.977 | S. cerevisiae deletion strains, locus YML120C, strain ndi1, active compounds read low 1 | S. cerevisiae deletion strains, locus YML124C, strain tub3, active compounds read low 0.993 | S. cerevisiae deletion strains, locus YMR058W, strain fet3, active compounds read low 1.02 | S. cerevisiae deletion strains, locus YMR078C, strain ctf18, active compounds read low 0.99 | S. cerevisiae deletion strains, locus YMR125W, strain sto1, active compounds read low 1.02 | S. cerevisiae deletion strains, locus YMR129W, active compounds read low 1 | S. cerevisiae deletion strains, locus YMR205C, strain PFK2, active compounds read low 1.04 | S. cerevisiae deletion strains, locus YMR223W, strain ubp8, active compounds read low 0.996 | S. cerevisiae deletion strains, locus YMR231W, strain pep5, active compounds read low 1.02 | S. cerevisiae deletion strains, locus YMR263W, strain SAP30, active compounds read low 1.02 | S. cerevisiae deletion strains, locus YMR307W, strain GAS1, active compounds read low 1.04 | S. cerevisiae deletion strains, locus YNL067W, strain RPL9B, active compounds read low 0.948 | S. cerevisiae deletion strains, locus YNL071W, strain lat1, active compounds read low 1.01 | S. cerevisiae deletion strains, locus YNL128W, strain TEP1, active compounds read low 1.04 | S. cerevisiae deletion strains, locus YNL153C, strain GIM3, active compounds read low 1.03 | S. cerevisiae deletion strains, locus YNL183C, strain NPR1, active compounds read low 0.933 | S. cerevisiae deletion strains, locus YNL209W, strain ssb2, active compounds read low 1.01 | S. cerevisiae deletion strains, locus YNL233W, strain BNI4, active compounds read low 1.03 | S. cerevisiae deletion strains, locus YNL248C, strain rpa49, active compounds read low 0.984 | S. cerevisiae deletion strains, locus YNL250W, strain rad50, active compounds read low 0.988 | S. cerevisiae deletion strains, locus YNL271C, strain bni1, active compounds read low 0.991 | S. cerevisiae deletion strains, locus YNL298W, strain CLA4, active compounds read low 0.993 | S. cerevisiae deletion strains, locus YNL307C, strain MCK1, active compounds read low 1.01 | S. cerevisiae deletion strains, locus YNL322C, strain KRE1 (second series), active compounds read low 1.01 | S. cerevisiae deletion strains, locus YNL322C, strain KRE1, active compounds read low 0.998 | S. cerevisiae deletion strains, locus YNR049C, strain mso1, active compounds read low 1.01 | S. cerevisiae deletion strains, locus YNR052C, strain pop2, active compounds read low 0.982 | S. cerevisiae deletion strains, locus YOL006C, strain TOP1, active compounds read low 1.09 | S. cerevisiae deletion strains, locus YOL012C, strain htz1 0.84 | S. cerevisiae deletion strains, locus YOL147C, strain pex11, active compounds read low 0.998 | S. cerevisiae deletion strains, locus YOR001W, strain rrp6, active compounds read low 0.994 | S. cerevisiae deletion strains, locus YOR061W, strain CKA2, active compounds read low 1 | S. cerevisiae deletion strains, locus YOR069W, strain VPS5, active compounds read low 0.997 | S. cerevisiae deletion strains, locus YOR070C, strain gyp1, active compounds read low 1.01 | S. cerevisiae deletion strains, locus YOR080W, strain dia2, active compounds read low 1.02 | S. cerevisiae deletion strains, locus YOR083W, strain WHI5, active compounds read low 0.981 | S. cerevisiae deletion strains, locus YOR106W, strain vam3, active compounds read low 0.994 | S. cerevisiae deletion strains, locus YOR136W, strain idh2, active compounds read low 0.992 | S. cerevisiae deletion strains, locus YOR144C, strain elg1, active compounds read low 0.993 | S. cerevisiae deletion strains, locus YOR184W, strain ser1, active compounds read low 0.988 | S. cerevisiae deletion strains, locus YOR231W, strain MKK1, active compounds read low 1.01 | S. cerevisiae deletion strains, locus YOR265W, strain rbl2, active compounds read low 0.999 | S. cerevisiae deletion strains, locus YOR270C, strain vph1, active compounds read low 1.05 | S. cerevisiae deletion strains, locus YOR290C, strain snf2, active compounds read low 1 | S. cerevisiae deletion strains, locus YOR316C, strain cot1, active compounds read low 0.987 | S. cerevisiae deletion strains, locus YPL051W, strain arl3, active compounds read low 0.989 | S. cerevisiae deletion strains, locus YPL055C, strain LGE1, active compounds read low 0.981 | S. cerevisiae deletion strains, locus YPL078C, strain atp4, active compounds read low 1 | S. cerevisiae deletion strains, locus YPL106C, strain sse1, active compounds read low 1.02 | S. cerevisiae deletion strains, locus YPL240C, strain hsp82, active compounds read low 1 | S. cerevisiae deletion strains, locus YPL241C, strain CIN2, active compounds read low 0.992 | S. cerevisiae deletion strains, locus YPL256C, strain CLN2, active compounds read low 0.994 | S. cerevisiae deletion strains, locus YPR119W, strain clb2, active compounds read low 0.996 | S. cerevisiae deletion strains, locus YPR141C, strain kar3, active compounds read low 0.99 | S. cerevisiae deletion strains, locus YPR163C, strain tif3, active compounds read low 0.992 | S. cerevisiae deletion strains, locus YPR167C, strain met16, active compounds read low 0.996 | S. cerevisiae deletion strains, strain wtn01, active compounds read low 1.01 | S. cerevisiae strains, strain wild type, active compounds read low 1.01
